This excerpt belongs to a sample that is enriched for hits.
TDP1 cell noCPT – qHTS for Inhibitors of human tyrosyl-DNA phosphodiesterase 1 (TDP1): qHTS in cells in absence of CPT. DT40 Tdp1-/- hTDP1 cells, no CPT, ATP luminescence, 48 h. Potency, µM (highest dose often 46.2 µM), without a hit: top-dose activity change, negative = growth inhibition, most hits filed as inhibitors. 15% of 420,000 active; further: potency means the concentration at half of the fitted maximal effect; nearly all actives have a fitted effect of over 55% in size
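Compound effects on proliferation are scored in DT40 Tdp1-/-;hTDP1 cells in the absence of CPT. ATP levels (CellTiter-Glo luminescence) are recorded after a ≥48 hr, 37 °C incubation.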
HT1080 IDH1KD tx – HT-1080 IDH1 knockdown cell toxicity (counter line). Potency, µM (doses to about 46.1 µM), without a hit: top-dose activity, negative = toxicity, most hits filed as cytotoxic. HT-1080 IDH1 knockdown viability, ATP luminescence, 48 h. 2% of 360,000 active;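 further: potency means the concentration at half of the fitted maximal effect; 0% = DMSO wells and -100% = cell-free medium wells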
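Assay cells: HT-1080 with IDH1 knockdown, 750 per well, RPMI/5% FBS. Exposure: 48 h at 37 °C following 2 h pre-incubation. Read: CellTiter-Glo luminescence; fitted concentration-response, curve class assigned.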
HT1080-NT tox – kills 2HG-producing HT-1080-NT fibrosarcoma cells; 1.6% of 360,000 active; HT-1080-NT fibrosarcoma viability, CellTiter-Glo ATP luminescence, 48 h; Potency, µM (highest dose often 46.1 µM), inactives show at the highest dose activity, negative = less viability, actives largely listed as cytotoxic;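 further: NT is the 2HG producing partner of a matched IDH1 knockdown line; potency means the concentration at half of the fitted maximal effect; 0% = DMSO-treated cells and -100% = media-only wells without cells; nearly all actives have a fitted effect of over 55% in size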
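Read-out is CellTiter-Glo luminescence after 10 minutes at room temperature, following 48 hours' compound treatment of HT-1080-NT cells (750 cells/well, RPMI, 5% FBS, 37 degrees C).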
ALOX12 inh – inhibitors of human 12S-lipoxygenase ALOX12 | P18054 | Potency, µM (series often up to 108 µM), without a hit: top-dose activity change, negative = inhibition, most hits filed as inhibitors | purified 12hLO, xylenol orange hydroperoxide absorbance | 1.1% of 580,000 active | AID 1671190; further: potency means the concentration at half of the fitted maximal effect
Target sequence (P18054 whole entry, looked up): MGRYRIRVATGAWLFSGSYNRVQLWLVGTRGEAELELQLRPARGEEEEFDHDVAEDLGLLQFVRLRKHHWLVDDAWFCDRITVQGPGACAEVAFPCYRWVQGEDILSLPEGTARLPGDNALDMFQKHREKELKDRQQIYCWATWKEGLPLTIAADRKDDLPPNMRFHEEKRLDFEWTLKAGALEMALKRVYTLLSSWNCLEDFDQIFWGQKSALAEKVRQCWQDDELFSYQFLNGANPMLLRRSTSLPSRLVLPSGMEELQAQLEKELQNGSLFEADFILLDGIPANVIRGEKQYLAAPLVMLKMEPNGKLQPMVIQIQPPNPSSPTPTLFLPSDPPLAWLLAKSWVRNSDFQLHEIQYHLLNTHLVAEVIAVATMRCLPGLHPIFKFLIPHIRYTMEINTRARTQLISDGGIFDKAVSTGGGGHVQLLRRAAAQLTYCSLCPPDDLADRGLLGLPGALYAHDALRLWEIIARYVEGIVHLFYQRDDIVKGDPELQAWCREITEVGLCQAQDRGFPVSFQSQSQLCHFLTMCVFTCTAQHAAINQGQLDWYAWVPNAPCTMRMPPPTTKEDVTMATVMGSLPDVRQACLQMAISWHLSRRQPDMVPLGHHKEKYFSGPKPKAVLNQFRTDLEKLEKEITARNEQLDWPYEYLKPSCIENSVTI
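Hydroperoxide product was detected by ferrous iron/xylenol orange as the 573 to 405 nm absorbance ratio. Arachidonic acid at 40 uM (final) was turned over for 30 min at room temperature by 150 nM human 12hLO, pH 7.0 Hepes buffer, after 15 min compound preincubation.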
IL1B secr inh – blocks inflammasome-driven IL-1 beta release; THP-1 LPS/ATP IL-1B secretion, AlphaLISA, 16 h; stronger effect = lower value; 4.7% of 360,000 active; activity change, % at 57.5 µM; in the data active means activity change below about -50%; inconclusive means mostly about -30% to -49%
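Secreted IL-1B measured by AlphaLISA bead assay after 16 h compound exposure of THP-1 cells; compounds (final up to 57.5 uM) added 1 h before LPS (250 ng/mL) and ATP (1.25 mM) stimulation; lower signal means less secretion.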
TDP1 cell CPT – DT40-hTDP1 cell growth loss with CPT; 12% of 420,000 active; Potency, µM (highest dose often 46.2 µM), for the others: top-dose activity change, negative = growth inhibition, actives largely listed as inhibitors; chicken DT40 Tdp1-/-;hTDP1 cells + 20 nM CPT, ATP luminescence, 48 h; AID 686979; further: potency means the concentration at half of the fitted maximal effect; nearly all actives have a fitted effect of over 55% in size
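Chicken DT40 Tdp1-/- cells stably complemented with human TDP1 were seeded at 400 cells/well in medium containing 20 nM camptothecin, exposed to pin-transferred compounds, and grown at 37 °C for at least 48 hr. Viability was read as ATP luminescence.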
* hit, by the source's call; [ ] = another dose, or the depositor's remark. Unless noted, the call rests on the fitted dose curve; in most records, active means well fitted curve in the direction sought with a large enough effect; inconclusive means small, poorly fitted or top-dose-only effect, or another doubt; inactive means no such curve, though single readings can be large; an effect the other way counts as inactive or inconclusive. Unless noted, on the % scale 0 is the no-effect control and ±100 the full control effect.

How did Cn1cccc1C(=O)C(=O)N1C[C@H](c2cc(F)cc(F)c2)[C@@H]2[C@H]1C1CCN2CC1 do in these assays?
ALOX12 inh: 3%

Results for O=C(Cc1ccccc1)N1CCN(C2CCCC2)CC1 ?
TDP1 cell noCPT: -13%; HT1080 IDH1KD tx: 12%; HT1080-NT tox: 21%; ALOX12 inh: 0.89µM*; IL1B secr inh: 22; TDP1 cell CPT: -3%

How did Cn1cc([N+](=O)[O-])c(C(=O)Nc2ccc3c(C(F)(F)F)cc(=O)oc3c2)n1 do in these assays?
TDP1 cell noCPT: 2%; HT1080 IDH1KD tx: inconclusive; HT1080-NT tox: inconclusive; ALOX12 inh: 0%; IL1B secr inh: -95*; TDP1 cell CPT: 1%

What do the screens show for `Cc1noc(C)c1C(=O)N1CCC2(CCCN(CC(C)C)C2)CC1`?
TDP1 cell noCPT: 2%; ALOX12 inh: 2%[57.4 µM]; TDP1 cell CPT: 20%

Results for CC1CC(O)[C@]2(O)[C@]13CC(=O)OC[C@@]2(C)[C@@](C)(O)C(=O)C3 (stereo partly drawn) ?
TDP1 cell noCPT: 25%; TDP1 cell CPT: 5%

Results for Cc1nc(-c2ccc(N(C)C)cc2)cc([C@H]2CN3CC[C@H]2C[C@@H]3CNC(=O)C(C)(C)C)n1 ?
ALOX12 inh: 83%[176 µM]

What do the screens show for `COc1cc2c(cc1O)CC[C@@H]1[C@@H]2CC[C@]2(C)[C@@H](O)CC[C@@H]12`?
TDP1 cell noCPT: 4.6µM*; HT1080 IDH1KD tx: inconclusive; HT1080-NT tox: inconclusive; IL1B secr inh: -11; TDP1 cell CPT: 1.8µM*

What do the screens show for `Cc1oc(-c2cccc(Cl)c2)nc1CN1CCC(C(=O)NCCCN2CCN(c3ccc(F)cc3)CC2)CC1`?
TDP1 cell noCPT: 2.9µM*; ALOX12 inh: inconclusive; TDP1 cell CPT: 4.6µM*

Results for CC(C)CC(NC(=O)CCCNC(=O)CCC(=O)OC1O[C@H]2OC3(C)CC[C@H]4[C@H](C)CCC(C1C)C24OO3)C(=O)O (stereo partly drawn) ?
TDP1 cell noCPT: 0.18µM*; HT1080 IDH1KD tx: 18µM*; HT1080-NT tox: 23µM*; ALOX12 inh: -3%; IL1B secr inh: -5; TDP1 cell CPT: 0.21µM*

Results for COc1cc2c(cc1OCc1ccccc1)N(C(=O)CC1CC1)CC21CCN(C)CC1 ?
ALOX12 inh: 4%[176 µM]

Results for CCOC(=O)Cn1c(=O)oc2cc(S(=O)(=O)Nc3c(C)cc(C)cc3C)ccc21 ?
TDP1 cell noCPT: inconclusive; HT1080 IDH1KD tx: inconclusive; HT1080-NT tox: inconclusive; ALOX12 inh: -3%; IL1B secr inh: -10; TDP1 cell CPT: inconclusive

How did COC(=O)C1=C(c2ccc(-c3ccccc3)c(F)c2)C[C@@H]2CC[C@H]1N2C(=O)NC1CC1 do in these assays?
TDP1 cell noCPT: 9.2µM*; HT1080 IDH1KD tx: -6%; HT1080-NT tox: -25%; ALOX12 inh: 2%; IL1B secr inh: inconclusive; TDP1 cell CPT: 4.1µM*

How did CC1(C)CC(=O)C2=C(C1)OC(N)=C([N+](=O)[O-])C2c1ccc(C#N)s1 (stereo not drawn) do in these assays?
TDP1 cell noCPT: inconclusive; HT1080 IDH1KD tx: -11%; HT1080-NT tox: -2%; ALOX12 inh: -25%; IL1B secr inh: inconclusive; TDP1 cell CPT: 21µM*

Results for ClC1=C(Cl)C(Cl)=C(Cl)C1=C/C=C/c1ccccc1 ?
TDP1 cell noCPT: 3.3µM*; HT1080 IDH1KD tx: -16%; HT1080-NT tox: -9%; ALOX12 inh: inconclusive; IL1B secr inh: 13; TDP1 cell CPT: 5.2µM*

How did Cn1c(CN2CCCCC2)nc2cc(NC(=O)c3cccc(Br)c3)ccc21 do in these assays?
TDP1 cell noCPT: inconclusive; HT1080 IDH1KD tx: inconclusive; HT1080-NT tox: inconclusive; ALOX12 inh: -6%; IL1B secr inh: -78*; TDP1 cell CPT: inconclusive

What do the screens show for `CCOc1ccccc1N=C1SCCCN1C`?
TDP1 cell noCPT: -22%; HT1080 IDH1KD tx: -12%; HT1080-NT tox: 10%; ALOX12 inh: 7.1µM*; IL1B secr inh: -1; TDP1 cell CPT: -27%

Results for CC1CCC(NCCc2ccc3c(c2)OCO3)CC1 (stereo not drawn) ?
TDP1 cell noCPT: inconclusive; HT1080 IDH1KD tx: -9%; HT1080-NT tox: 4%; ALOX12 inh: inconclusive; IL1B secr inh: -5; TDP1 cell CPT: inconclusive

Results for C=C1C(=O)OC2CC3(C)OC3CCC(C)=CC(OC(C)=O)C12 (stereo not drawn) ?
TDP1 cell noCPT: 2.6µM*; HT1080 IDH1KD tx: 15µM*; HT1080-NT tox: -17%; ALOX12 inh: -7%; IL1B secr inh: -100*; TDP1 cell CPT: 2.3µM*

Results for Cc1ccc(-c2cc(-c3ccc(C)cc3)[n+](C)o2)cc1 ?
TDP1 cell noCPT: 0.33µM*; HT1080 IDH1KD tx: inconclusive; HT1080-NT tox: -18%; ALOX12 inh: -7%; IL1B secr inh: 0; TDP1 cell CPT: 0.46µM*

What do the screens show for `COC(=O)[C@@H]1[C@@H](CO)[C@@H]2Cn3c(ccc(Br)c3=O)[C@H]1N2S(=O)(=O)c1cn(C)cn1`?
ALOX12 inh: 0%

What do the screens show for `COc1cccc(C2Nc3ccccc3C(=O)N2Cc2ccccc2)c1` (stereo not drawn)?
TDP1 cell noCPT: inconclusive; HT1080 IDH1KD tx: 4%; HT1080-NT tox: 3%; ALOX12 inh: 19%; IL1B secr inh: inconclusive; TDP1 cell CPT: -2%

What do the screens show for `Cc1ccc(OCC(=O)N2CCN(Cc3ccc4c(c3)OCO4)CC2)cc1C`?
TDP1 cell noCPT: -27%; HT1080 IDH1KD tx: -12%; HT1080-NT tox: -6%; ALOX12 inh: -19%; IL1B secr inh: -8; TDP1 cell CPT: -6%

What do the screens show for `O=S1(=O)NCC2(CCN(Cc3ccsc3)C2)Oc2ncccc21` (stereo not drawn)?
ALOX12 inh: 10%[6.33 µM]

How did CCOC(=O)[C@]12Cc3ccc4ccccc4c3[C@H]1N(Cc1ccccc1)C(=O)c1ccccc12 do in these assays?
TDP1 cell noCPT: inconclusive; HT1080 IDH1KD tx: 1%; HT1080-NT tox: -9%; ALOX12 inh: -20%; IL1B secr inh: -56*; TDP1 cell CPT: inconclusive

How did CCOC(=O)C1=C(C)N=C2c3ccccc3C(=O)C2C1c1ccc(Cl)cc1 (stereo not drawn) do in these assays?
TDP1 cell noCPT: inconclusive; HT1080 IDH1KD tx: inconclusive; HT1080-NT tox: inconclusive; ALOX12 inh: inconclusive; IL1B secr inh: -52*; TDP1 cell CPT: inconclusive

How did CC1(C)CC[C@]2(C)CC[C@]3(C)C4C[C@@H]5OO[C@@]6(O5)C(CCCC6(C)C)[C@]4(C)CC[C@@]3(C)C2C1 (stereo partly drawn) do in these assays?
TDP1 cell noCPT: 5.2µM*; HT1080 IDH1KD tx: -8%; HT1080-NT tox: 5%; IL1B secr inh: 5; TDP1 cell CPT: 8.2µM*

What do the screens show for `CCc1nc2c(OCc3ccc(C(F)(F)F)cc3)cccn2c1N(C)C(=O)C(C)C`?
TDP1 cell noCPT: 26µM*; HT1080 IDH1KD tx: -11%; HT1080-NT tox: -12%; ALOX12 inh: -4%; IL1B secr inh: -23; TDP1 cell CPT: inconclusive

How did CNCc1cn(C[C@H]2CC3CCN2C[C@@H]3C(=O)NC2CC2)nn1 (stereo partly drawn) do in these assays?
ALOX12 inh: 15%[176 µM]
